# Screens: PubChem, NMMLSC
# Rows were chosen to be rich in hits. Some 1.2% of all compounds tested hit in one or more screens of this group.
# RGS7-Gao: RGS7-Galphao binding modulators, primary screen, biochemical, multiplexed bead flow cytometry. actives lie on both sides. Guanine nucleotide-binding protein G(o) subunit alpha (Homo sapiens), P09471. binding response (% of control), % at 10 µM. 0.35% of 220,000 active; in the data active = binding response below about 49% or above about 150%; inconclusive = no clear call, values can overlap the other calls; inactive = in between;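 note: fluorescent Galphao held in activated GDP-AlF4 state binding bead-coupled RGS7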
# GSH bead fluor: compound fluorescence on glutathione beads, profiling panel, artefact control, biophysical, 488/530 nm, flow cytometry; fluorescence (KMESF) at 10 µM; 0.25% of 190,000 active; GSH beads flow cytometry, compound fluorescence 488/530 nm; active compounds read high; AID 1776, 2009; in the data active = fluorescence above about 89;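 note: glutathione beads carrying GST-tagged Bcl family fusion proteins plus one bare bead set; values are compound well signal with DMSO vehicle wells as background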
# Avidin bead fluor: green autofluorescence of compounds with avidin beads – biophysical, 488/530 nm, flow cytometry, artefact control, profiling panel; compound fluorescence 488/530 nm; active compounds read high; 0.38% of 220,000 active; fluorescence (KMESF) at 10 µM; AID 1775, 2009; in the data active = fluorescence above about 47
# RGS8-Gao reg: RGS8-Galphao binding modulators, primary screen, biochemical, multiplexed bead flow cytometry; Guanine nucleotide-binding protein G(o) subunit alpha (Homo sapiens), P09471; actives lie on both sides; response (percent of control binding), % at 10 µM; 0.34% of 220,000 active; AID 1423, 2008; in the data active = response below about 60% or above about 140%; inactive = in between;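 note: Galphao activated as the GDP aluminium fluoride complex binding bead-coupled RGS8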
# RGS16-Gao: modulators of RGS16 binding to Galphao, primary screen, biochemical, human proteins, multiplexed bead flow cytometry. 0.38% of 220,000 active. bead-based flow cytometry RGS16-Galphao binding, fluorescence; actives lie on both sides. binding response (% of control), % at 10 µM. AID 1441, 2008. Regulator of G-protein signaling 16 (Homo sapiens) + Guanine nucleotide-binding protein …; call rule not given here;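 note: Galphao activated by GDP with aluminum fluoride before binding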
# Target sequence (O15492 whole entry, looked up): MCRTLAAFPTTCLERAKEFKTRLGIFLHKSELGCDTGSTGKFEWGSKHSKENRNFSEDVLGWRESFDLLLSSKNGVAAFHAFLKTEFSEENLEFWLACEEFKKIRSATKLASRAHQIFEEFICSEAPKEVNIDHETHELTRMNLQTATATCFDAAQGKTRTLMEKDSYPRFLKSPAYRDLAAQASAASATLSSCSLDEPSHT
# Target sequence (P09471 whole entry, looked up): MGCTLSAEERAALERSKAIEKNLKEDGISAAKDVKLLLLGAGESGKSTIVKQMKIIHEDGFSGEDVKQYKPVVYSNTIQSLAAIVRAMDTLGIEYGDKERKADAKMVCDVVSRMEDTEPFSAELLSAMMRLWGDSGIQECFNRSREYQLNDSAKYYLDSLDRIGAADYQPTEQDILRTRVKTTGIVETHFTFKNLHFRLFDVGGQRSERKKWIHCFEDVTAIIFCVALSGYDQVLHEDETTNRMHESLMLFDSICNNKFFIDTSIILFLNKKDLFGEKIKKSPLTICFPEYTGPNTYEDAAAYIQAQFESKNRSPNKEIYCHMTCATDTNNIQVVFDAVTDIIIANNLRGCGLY
# RGS4-Gao reg: modulators of RGS4 binding to Galphao, primary screen, biochemical, multiplexed bead flow cytometry; actives lie on both sides; binding response (% of control), % at 10 µM; 0.33% of 220,000 active; in the data active = binding response below about 49% or above about 150%; inactive = in between;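 note: fluorescent Galphao activated with aluminum fluoride binding bead-coupled RGS4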
# Starred values were filed as active, the others as inactive; ? = inconclusive; . = no result given.
SMILES,RGS7-Gao,GSH bead fluor,Avidin bead fluor,RGS8-Gao reg,RGS16-Gao,RGS4-Gao reg
CCc1cc2ccccc2nc1SCC(=O)Nc1cc(C)on1,104.9,25,12,107.7,115.9,105.7
CCOCCCNC(=O)Cn1cc2c(n1)CCCCC2,91.6,14,19,95.9,85.5,84.7
Cc1cc(C)n2c(SCCC(C)C)nnc2n1,107.1,255*,9,110.1,119.2,110.8
O=C1CSC(=S)N1c1cccnc1,97.6,266*,7,101.1,99.2,99.7
COc1cc(S(=O)(=O)N(Cc2ccccc2)CC2CCCO2)ccc1-n1cnnn1 (stereo unspecified),101.6,27,5,85.8,48.2,95.0
O=C(CN1C(=O)NC2(CCCCCC2)C1=O)N1CCN(S(=O)(=O)c2ccc(Cl)cc2)CC1,106.8,22,49*,94.2,91.0,99.2
COc1cccc(OC)c1C(=O)Nc1cccnc1,?,12,10,99.5,102.2,100.6
COc1cc(S(=O)(=O)N(Cc2cccs2)CC2CCCO2)ccc1-n1cnnn1 (stereo unspecified),126.3,17,50*,102.4,107.5,96.6
Cn1ncc(Cl)c1C(=O)NC1C2CC3CC(C2)CC1C3 (stereo unspecified),98.1,11,20,101.4,107.8,97.3
Cc1nnc(NC(=O)CSc2nnc(C)n2Cc2ccccc2)s1,101.7,14,3,96.1,84.4,105.1
COc1ccc(-n2c3c(cc(C(=O)NNc4ccccc4C)c2=O)C(=O)CC(C)(C)C3)cc1,92.2,12,8,93.1,86.0,84.2
COCCN(C(=S)Nc1c(C)cccc1C)C(C)c1ccco1 (stereo unspecified),?,.,9,99.7,99.2,99.9
O=C(Nc1ccc2oc(=O)ccc2c1)c1ccc(-c2cccc([N+](=O)[O-])c2)o1,?,.,65*,101.7,97.2,98.2
c1coc(CNC2CCCCCCC2)c1,140.8,11,84*,69.0,110.6,91.0
C/C(=N\NC(=O)COc1cccc(Cl)c1)c1ccc2c(c1)OCCO2,105.4,314*,19,99.2,107.6,110.4
O=C(CCN1CCCCC1)Nc1ccc(Br)cc1,107.7,20,49*,102.2,102.7,103.9
Cc1nc2ccccc2nc1OCC(=O)Nc1cc(C(F)(F)F)ccc1N1CCOCC1,100.7,46,7,101.1,101.7,100.8
CC(=O)NC12CC3CC(C1)CC(C(=O)OCC(=O)Nc1ncc(Cl)c(C)c1Cl)(C3)C2,102.4,262*,8,100.2,96.3,98.1
COc1ccc(C(=O)OC(C)CN2CCOCC2)cc1OC (stereo unspecified),101.6,6,6,100.8,105.4,103.0
Cc1c(Cl)c(C(F)(F)F)nn1CC(=O)NCc1ccccc1,99.3,15,6,101.6,102.3,97.9
Cc1ccc(NC(=S)N2CCN(c3nccc(C(F)(F)F)n3)CC2)c(C)c1,?,.,4,101.5,104.6,100.8
O=C1Nc2ncccc2OC1CCCl (stereo unspecified),100.1,258*,8,96.2,98.5,97.5
CC(C)CN1CCC(=O)N(CCSc2ccc(Br)cc2)CC1,?,.,9,100.8,98.4,100.3
O=C1c2cc(S(=O)(=O)NCCCO)ccc2-c2ccc(S(=O)(=O)NCCCO)cc21,102.9,251*,6,107.3,122.0,105.4
COc1ccc(/C=N/n2c(N)c(S(=O)(=O)c3cccs3)c3nc4ccccc4nc32)cc1OC,96.6,16,47*,91.0,95.4,89.3
